From PubChem BioAssay
A selection: hits, their analogues and other compounds. The true share with any hit is near 4.2%.
Sfp PPTase inh – blocks B. subtilis Sfp PPTase activity. Q9F4F7. Biochemical Sfp PPTase activity, qHTS. Potency, µM, for the others: largest response in the series, negative = inhibition, most hits filed as inhibitors. 310,000 tested, 3.5% active. AID 1490;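 also: the enzyme is Sfp with the accession as filed and its product quenches rhodamine fluorescence; potency is read from the fitted curve at half-maximal effect; 0% = enzyme reaction without inhibitor and -100% = no enzyme wells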
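With Hepes-Na pH 7.6 buffer containing 10 mM MgCl2, Sfp (15 nM) modified BHQ-2-YbbR (12.5 uM) using rhodamine-CoA (5 uM). Two reads 30 minutes apart at 525/598 nm yielded each well's rate.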
TCR activator – T cell receptor activation | AID 504894 | primary human leukocytes, anti-CD3, IL-2 HTRF, 48 h | Potency, µM (top dose mostly 9.22 µM), without a hit: top-dose activation of IL-2 secretion, usual class: activators | 330,000 tested, under 10 active; also: % of control where 0% means no effect
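Primary human leukocytes were stimulated with a-CD3 beads plus compounds for 48 hr without co-stimulation; secreted IL-2 was quantified by HTRF using a-IL-2-K (europium cryptate) and a-IL-2-d2, excited at 320nm with acceptor emission read at 665nm.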
uPA generation – cell surface uPA generation inhibition; AID 540303; 330,000 tested, 0.31% active; cell surface uPA generation assay, qHTS; Potency, µM (titrated, usually from 38.3 µM), without a hit: top-dose activity change, negative = inhibition, most hits filed as inhibitors; active = well fitted inhibition curve with a large enough effect; inconclusive = small, poorly fitted or top-dose-only effect; inactive = no such curve, though single readings can be large or run the other way; tested in mouse RAW 264.7 cells; also: potency is read from the fitted curve at half-maximal effect; % is scaled to controls: 0 for no effect and ±100 for the full control effect; nearly all actives have a fitted effect of over 55% in size
ClpP mod – qHTS Assay for Activators of ClpP | ATP-dependent Clp protease proteolytic subunit (Bacillus subtilis (strain 168)), P80244 | purified B. subtilis ClpP, FRET peptide cleavage, 20 min | Potency, µM (series often up to 57.5 µM), without a hit: at the highest dose activity change, negative = active | 340,000 tested, 1.9% active; active = well fitted falling curve with a large enough effect; inconclusive = small, poorly fitted or top-dose-only effect; inactive = no such curve, though single readings can be large or run the other way; also: potency is read from the fitted curve at half-maximal effect; the source files actives as falling curves though it sought activators and does not explain the sign; nearly all actives have a fitted effect of over 65% in size
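FRET quenching reversal measured ClpP activation: 10 microg/mL B. subtilis ClpP at pH 8 with the FRET-FV decapeptide, read at 430 nm after 320 nm excitation. The 20-min minus 0-min signal was scaled between DMSO/no-enzyme wells and ADEP (5.8 microM final).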
Numbers without * were called inactive; ? = inconclusive; nt = not tested or not shown; [ ] = remark or other dose. Unless noted, calls follow the shape of the dose curve; as a rule, active = well fitted curve in the direction sought with a large enough effect; inconclusive = small, poorly fitted or top-dose-only effect, or another doubt; inactive = no such curve, though single readings can be large; an effect the other way counts as inactive or inconclusive.

SMILES	Sfp PPTase inh	TCR activator	uPA generation	ClpP mod
Oc1cc(O)cc(/C=C/c2ccc(O)c(O)c2)c1	39.8µM*	1.4%	7.94µM*	4.8%
O=C(CCCn1cnc2ccccc2c1=O)Nc1ccccc1F	-14.6%	6.0%	0.8%	nt
O=C(NCc1ccco1)c1cnc2sccn2c1=O	-17.6%	2.8%	5.3%	?
CCCC(=O)Nc1cc(C)c(NC(=O)c2ccccn2)cn1	?	3.8%	0.5%	-3.3%
CCOc1ccc(NC(=O)CC2C(=O)N(c3ccccc3)C(=O)N2Cc2ccc3c(c2)OCO3)cc1 (configuration not stated)	nt	nt	nt	-0.1%
O=C(COc1ccc([N+](=O)[O-])cc1)N1CCC(c2nc3ccccc3s2)CC1	nt	nt	nt	3.4%
Cc1cc(C)c2nc3s/c(=C/c4ccccc4)c(=O)n3c2c1	8.91µM*	nt	nt	nt
O=C(Nc1nc2ccccc2s1)c1cc(-c2ccco2)nc2ccccc12	44.7µM*	0.3%[46.1 µM]	8.0%	17.8µM*
COc1cccc(CNC(=O)[C@@H]2CCCN2C(=O)[C@H]2CCCCN2S(=O)(=O)c2ccc(OC)c(C)c2)c1	nt	nt	nt	0.8%
N#C/C(=C\c1ccc(Br)cc1)c1nc(-c2cc3cc(Br)ccc3oc2=O)cs1	nt	nt	nt	-4.0%
CN1CCN(CCCNCc2cn(CCC#N)c3ccccc23)CC1	56.2µM*	-2.9%	-1.3%	nt
COCc1cc(C)nc(NCCO)c1C#N	-3.4%	-3.2%	0.0%	31.6µM*
CCCCCOCC1CC(C/C(C)=N/NC(N)=S)C(=O)O1 (configuration not stated)	44.7µM*	-0.5%[46.1 µM]	2.3%	0.1%
CCOc1ccc(NC(=O)CN(C)C(=O)c2cc(-c3ccc(OC)cc3)nc3ccccc23)cc1OCC	nt	-3.9%	-26.6%	31.6µM*
COc1ccc(C)cc1NC(=O)C(OC(=O)c1cnc(C)cn1)c1ccccc1 (configuration not stated)	nt	1.2%	-2.7%	3.3%
CCOC(=O)c1sc(Nc2nc3c(OC)cccc3s2)cc1C	?	-2.8%[46.1 µM]	-2.3%	25.1µM*
CC(C)c1cc(CNC(=O)C2CCC(=O)N(CCc3ccc(Cl)cc3)C2)on1 (configuration not stated)	11.7%	-0.5%	4.3%	-1.3%
C=CCOC(=O)C1=C(C)NC(C)=C(C(=O)OCC=C)C1c1ccc(O)cc1	8.5%	-1.7%	0.0%	22.4µM*
Nc1cc([N+](=O)[O-])ccc1Nc1ccc(O)cc1	56.2µM*	-17.8%	?	-1.8%
COc1cc(C(=S)N2CCCCC2)ccc1OCC(=O)Nc1ccccc1Cl	15.9%	1.8%	0.5%	nt
CCCN(CCC)CC(O)Cn1cc(/C=C/C(=O)c2ccc(OC)cc2)c2ccccc21 (configuration not stated)	nt	nt	nt	-9.7%
CCNC(=O)/C(C#N)=C/c1c(N2CCCCCC2)nc2c(C)cccn2c1=O	2.6%	2.4%	-2.3%	15.8µM*
COc1ccc(C(=O)Nc2ccc3[nH]ncc3c2)cc1	27.7%	nt	3.16µM*	-5.4%
CC(=O)OC(C(=O)Nc1nccs1)c1ccccc1 (configuration not stated)	19.4%	nt	-5.1%	-3.3%
CC(C)Cc1nc(N2CCCCC2)c(C#N)c2c1CCC2	17.8%	-1.0%	5.8%	35.5µM*
SMILES	Sfp PPTase inh	TCR activator	uPA generation	ClpP mod
COc1ccc(-c2oc(=O)c3cc(OC)c(OC)cc3c2-c2cc(F)cc(OC)c2)cc1	nt	-6.5%	-8.9%	20µM*
COc1ccc([C@]23Cc4ccccc4C(O2)c2c(cc(-c4ccccc4)oc2=O)O3)cc1	7.5%	nt	nt	nt
COc1ccc2c(c1OC)CCC2=O	6.1%	-3.3%[46.1 µM]	-5.7%	28.2µM*
O=C(NCCc1ccc(Cl)cc1)C(=O)NCC(c1ccc2c(c1)OCO2)N1CCOCC1 (configuration not stated)	nt	nt	nt	0.8%
Cc1ccc(NC(=O)CN2C(=O)S/C(=C\c3cc(C)n(C)c3C)C2=O)cc1	-8.1%	nt	8.8%	1.0%
CC(C)OC(=O)CC(=O)c1sc2nc3c(cc2c1N)CN(C)CC3	44.7µM*	3.7%	8.0%	41.7%
CN(N=Cc1cccc2cccnc12)c1ccc([N+](=O)[O-])cc1[N+](=O)[O-]	nt	-3.6%	1.7%	-21.3%
CCOCCCNC(=O)NC(CCC(C)C)c1c(-n2cccc2)sc2c1CCN(C)C2 (configuration not stated)	nt	nt	nt	4.1%
NC(=O)c1ccccc1N=Cc1cccnc1	nt	-2.0%	4.4%	nt
C=CCSC1=C(C#N)C(c2ccc(OCC)cc2)CC(=O)N1 (configuration not stated)	79.4µM*	-15.3%	-13.9%	1.5%
Cc1ccc2c(c1)c1c(n2C)-c2[nH]ncc2CC1	11.5%	8.2%[46.1 µM]	1.3%	12.6µM*
O=C(CSc1nnc(-c2cccnc2)n1Cc1ccco1)N1c2ccccc2Sc2ccccc21	3.55µM*	5.2%	nt	0.3%
CCC(C)NC(=O)CSc1nnc(-c2cc(-c3cccs3)nc3ccccc23)o1 (configuration not stated)	8.3%	2.8%	-5.2%	25.1µM*
N/C(Cc1nc2ccccc2s1)=N\O	1.6%	-4.0%	-7.7%	nt
CC(=O)Nc1ccc(/C=N/Nc2nc3ccccc3[nH]2)cc1	10µM*	5.6%[46.1 µM]	?	-8.0%
CCN(CC)C(=O)CSc1nc2c(c(-c3cccnc3)c1C#N)CCCC2	11.5%	1.7%	5.3%	nt
Cc1ccccc1N1C(=O)c2sc3nc4c(c(=O)n3c2C1=O)CCC4	22.4µM*	-0.1%	0.3%	-3.3%
CCOc1ccc(NC(c2ccccn2)c2oc(CO)cc(=O)c2O)cc1 (configuration not stated)	3.16µM*	6.4%	?	-0.5%
CCN1/C(=C2\C(=O)N(C)C(=S)N2c2ccccc2)C=Cc2ccccc21	89.1µM*	5.0%	-2.7%	nt
COc1cccc(CNC(=O)CCCc2nnc3n(C)c(=O)c4sccc4n23)c1	7.8%	7.9%	-4.6%	-5.1%
COc1ccc(-c2csc3ncnc(N4CCN(c5cccc(OC)c5)CC4)c23)cc1	5.3%	2.3%	3.9%	-6.9%
COCCn1c(N)c(C#N)c2nc3ccccc3nc21	12.8%	6.5%	nt	-2.5%
c1cncc(-c2nc3ccccc3o2)c1	4.5%	-27.5%	-6.0%	-24.0%
Cc1ccccc1NC(=O)CN1C(=O)S/C(=C\c2ccc(-c3cc(C(=O)O)ccc3C)o2)C1=O	35.5µM*	-0.4%	-6.9%	nt
O=C(c1cc(-c2ccco2)nc2ccccc12)N1CCN(c2ccc(F)cc2)CC1	25.1µM*	3.2%[46.1 µM]	-6.9%	?
COc1ccccc1-c1ccc(SCc2ccccc2F)nn1	9.7%	-16.4%	10.2%	nt
Cc1ccc(-n2ncc3c(SCc4ccccc4)ncnc32)cc1	-11.4%	2.5%[46.1 µM]	5.7%	22.4µM*
Cc1ccc2oc3c(c(=O)c2c1)C(c1ccc(F)cc1)N(Cc1ccc2c(c1)OCO2)C3=O (configuration not stated)	nt	nt	nt	-0.5%
CCC(C)NC(=O)CSc1nc2cc3c(cc2c(=O)n1CCCC(=O)NCc1ccc2c(c1)OCO2)OCO3 (configuration not stated)	nt	nt	nt	-1.8%
Cc1cc(C)c(C#N)c(Nc2ccccc2Cl)n1	5.1%	-2.8%	-0.6%	?
